An excerpt weighted towards active compounds, which were near 6.2% of everything screened.
FMDV antiviral – foot and mouth disease virus antiviral activity; FMDV antiviral cell-based qHTS; Potency, µM (titrated, usually from 57.9 µM), actives largely listed as inhibitors; 410,000 compounds, 1.2% hits; calls by dose curve; tested in HEK293T cells; further: read-out not given here; nearly all actives have a fitted effect of over 45% in size
LASV entry inh – inhibitors of Lassa virus binding or cell entry. Lassa virus pseudotype entry inhibition, cell reporter. Potency, µM (titrated, usually from 37.9 µM), usual class: inhibitors. 300,000 compounds, 1.2% hits. AID 540256; calls by dose curve; tested in HEK293 cells; further: nearly all actives have a fitted effect of over 50% in size
HCMV antiviral – inhibitors of human cytomegalovirus | HFF cells, HCMV-luciferase reporter, 72 h; active compounds read low | activity change, negative = inhibition, % at 57.5 µM | 410,000 compounds, 4.5% hits; in the data active means activity change below about -60%; inconclusive means no clear call, values can overlap the other calls; inactive means above about -39%
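After 16 h attachment at 37C, HFF cells received test compound and HCMV-luciferase (1 PFU/cell); reporter luminescence read 72 h later, data normalized against buffer-only and known inhibitor Salinomycin.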
MARV entry inh – inhibitors of Marburg virus binding or cell entry | 300,000 compounds, 1.8% hits | AID 540276 | Marburg virus pseudotyped entry inhibition, cell reporter | Potency, µM (highest dose often 37.8 µM), most hits filed as inhibitors; calls by dose curve; tested in HEK293 cells
Each line names hits and unclear results; the compound was inactive in the other large screens; ! = repeats disagree.

Cc1ccc2c(c1)C(=O)N1c3cc(C)c(C)cc3NC(=O)C1C(=O)N2 (stereo not given)	none (no result: LASV entry inh, MARV entry inh)
COc1cccc(C(=O)Nc2cc(C)on2)c1	none (no result: LASV entry inh, MARV entry inh)
O=C(Cc1cccs1)Nc1nc(-c2ccc(F)cc2F)cs1	LASV entry inh 1.64µM, MARV entry inh inconclusive
CSc1cccc(NC(=S)N2CCCN(Cc3ccc(F)cc3)C2)c1	LASV entry inh inconclusive, MARV entry inh 6.3µM
Cc1ccc(NC(=O)c2cc(C(C)(C)C)nn2Cc2ccccc2)cc1	LASV entry inh 2.8µM, HCMV antiviral inconclusive, MARV entry inh inconclusive
O=[N+]([O-])c1ccc(-c2ccc(/C=N/n3cnnc3)o2)c(Br)c1	FMDV antiviral inconclusive, HCMV antiviral -90 (no result: LASV entry inh, MARV entry inh)
CC1=Nc2ccccc2N=C(NC(=O)CSC(=S)N2CCCCC2)C1c1ccccc1 (stereo not given)	MARV entry inh 10µM
CCOC(=O)c1[nH]c(C)c(C(=O)OCc2ccccc2F)c1C	LASV entry inh 5.6µM, MARV entry inh inconclusive
CCn1c(SCC(=O)NCc2ccco2)nc2ccccc2c1=O	none (no result: LASV entry inh, MARV entry inh)
CCOC(=O)c1c(-c2ccccc2)csc1NC(=O)/C(C#N)=C/c1ccc(O)c(OC)c1	FMDV antiviral inconclusive, HCMV antiviral -65
CC(C)OC(=O)c1c(-c2ccccc2)c(-c2ccccc2)nn(C)c1=O	FMDV antiviral inconclusive
Cc1ccc(C(=O)n2c(-c3ccccc3)cnc2SCC(=O)Nc2ccccc2)cc1	HCMV antiviral -74, MARV entry inh inconclusive
S=C(NCc1ccncc1)Nc1ccc(Cl)c(Cl)c1	HCMV antiviral inconclusive, MARV entry inh inconclusive
CC(C)NC(=O)NC(=O)COC(=O)c1ccccc1Oc1ccccc1	LASV entry inh inconclusive, MARV entry inh 11µM
CCN(CC)CCNc1nc(SC)nc2sc3c(c12)CCN(C)C3	LASV entry inh inconclusive, MARV entry inh 7.08µM
COc1ccc2[nH]cc(CCNC(=O)c3ccccc3Cl)c2c1	HCMV antiviral -84
CCOc1ccc(-n2c(SCC(N)=O)nc3c(oc4ccccc43)c2=O)cc1	none (no result: LASV entry inh)
COc1ccc(-c2cc(C(=O)Nc3cc(C)n(Cc4ccc(Cl)cc4)n3)no2)cc1OC	FMDV antiviral 3.5µM, LASV entry inh inconclusive, HCMV antiviral inconclusive, MARV entry inh inconclusive
Cc1ccc(CNCc2c(C(=O)O)c(C)n(Cc3ccc(C)cc3)c2C)cc1	none
COCC(=O)N1CCC2(CCCN(Cc3nccs3)C2)CC1	none (no result: LASV entry inh, HCMV antiviral, MARV entry inh)
Oc1c(C(Nc2ccccn2)c2cccnc2)cc(Cl)c2cccnc12 (stereo not given)	LASV entry inh inconclusive, MARV entry inh inconclusive
Clc1ccc(-c2noc(CSc3nnc(-c4ccncc4)n3-c3ccccc3)n2)cc1	FMDV antiviral 25µM, HCMV antiviral -101, MARV entry inh inconclusive
C=CCN(c1ccccc1)S(=O)(=O)c1cccc(C(=O)NC2CCN(Cc3ccccc3)CC2)c1	FMDV antiviral inconclusive, LASV entry inh inconclusive, HCMV antiviral -64.6, MARV entry inh inconclusive
C[C@@H]1CC[C@H]2C(=O)N(CC3CCCCC3)C[C@H](O)CN2[C@@H]1c1ccc(Br)cc1	none (no result: FMDV antiviral, LASV entry inh, HCMV antiviral)
CCOc1ccc(Nc2nc(N)nc(CCl)n2)cc1	LASV entry inh inconclusive, HCMV antiviral -96, MARV entry inh inconclusive
COC(=O)[C@]12CCCCC=C1N(Cc1ccc(Cl)cc1Cl)C(=O)[C@H](CC(=O)NCc1ccccc1)C2	none (no result: LASV entry inh, MARV entry inh)
CC(C)(C)C(=O)Nc1ccc(-c2nc3ccccc3s2)cc1	FMDV antiviral 4.5µM, LASV entry inh inconclusive, HCMV antiviral -103, MARV entry inh inconclusive
O=[N+]([O-])c1ccccc1COc1ccc(Cl)c2cccnc12	none (no result: LASV entry inh, MARV entry inh)
O=c1cc(-c2ccc(O)c(O)c2)oc2ccccc12	none (no result: LASV entry inh, HCMV antiviral, MARV entry inh)
COc1cccc(C2C(C(=O)Nc3ccccc3OC)=C(C)Nc3nc(-c4ccco4)nn32)c1 (stereo not given)	LASV entry inh inconclusive
COC(=O)C1=C(C(=O)OC)[C@@H]2N(C)c3ccccc3[C@@]23C[C@@H](C(=O)OC)N(C(=O)Nc2cccc(C#N)c2)C3=N1	none (no result: FMDV antiviral, LASV entry inh, HCMV antiviral)
O=C(CCCN1C(=O)/C(=C\c2ccccc2)SC1=S)N1CCOCC1	HCMV antiviral -99, MARV entry inh inconclusive
COC1=CC(=O)[C@]2(C=C1OC)OC[C@@H]1Oc3c(ccc4c3C=CC(C)(C)O4)C(=O)[C@@H]12	FMDV antiviral 16µM, HCMV antiviral -93 (no result: LASV entry inh, MARV entry inh)
c1ccc2c(c1)[nH]c1c(N3CCSCC3)ncnc12	FMDV antiviral 22µM
CCCC(=O)OCC(=O)NCc1ccc(Cl)cc1	none
Clc1cccc(Nc2cc3c(cn2)ncn3Cc2ccco2)c1	none (no result: FMDV antiviral, LASV entry inh, MARV entry inh)
CCc1ccc(NC(=O)c2cc3c(C)nc4ccccc4c3o2)cc1	FMDV antiviral inconclusive, LASV entry inh inconclusive, MARV entry inh inconclusive
COc1ccc(Nc2nnc(-c3ccc(C)cc3)c3ccccc23)cc1C(=O)N1CCCCC1	FMDV antiviral inconclusive, LASV entry inh inconclusive, HCMV antiviral -73, MARV entry inh inconclusive
CC(C)CC(=O)NC(=S)Nc1ccc(CN2CCOCC2)cc1	MARV entry inh inconclusive
CCC(C)NC(=O)CN(c1ccc(OC)cc1)S(=O)(=O)c1ccccc1 (stereo not given)	MARV entry inh inconclusive
Cc1ccccc1Nc1cc(C)c2c(O)cccc2n1	HCMV antiviral -89, MARV entry inh inconclusive
Cc1c(Cl)cccc1Nc1nc(N)nc(CN2CCc3ccccc3C2)n1	none
C#CCCCO/N=C1\C[C@@H](O)[C@@H](O)[C@@H]2[C@@H]3C(=O)N(Cc4ccc5c(c4)OCO5)C(=O)[C@@H]3CC[C@@H]12	none (no result: FMDV antiviral, LASV entry inh, HCMV antiviral)
Cc1ccc(C)c(NC(=O)c2nc(-c3ccccc3)n(-c3ccccc3)n2)c1	FMDV antiviral inconclusive
COc1ccc(/C=C2\SC(=S)N(CCCC(=O)N3CCOCC3)C2=O)cc1	HCMV antiviral inconclusive, MARV entry inh inconclusive
O=C(COC(=O)c1cc([N+](=O)[O-])ccc1N1CCOCC1)c1ccc(F)cc1	none (no result: LASV entry inh, MARV entry inh)
Cc1ccc(CNC(=O)c2cc3c(=O)n(Cc4ccco4)ccc3nc2C)cc1	LASV entry inh inconclusive, HCMV antiviral inconclusive (no result: MARV entry inh)
CC(C)(C)c1ccc(N/N=C(\C#N)S(=O)(=O)C(C)(C)C)cc1	LASV entry inh inconclusive, HCMV antiviral inconclusive, MARV entry inh 10µM
CC1=C(C(=O)Nc2cc(C(=O)N3CCN(c4ccc(Cl)cc4)CC3)ccc2C)SCCO1	FMDV antiviral 22µM, HCMV antiviral inconclusive (no result: LASV entry inh, MARV entry inh)
CC(C)NC(=O)NC(=O)COC(=O)c1ccccc1O	none
CCC(C)Nc1nc(-c2ccccn2)nc2ccccc12 (stereo not given)	FMDV antiviral inconclusive, HCMV antiviral -99.0 (no result: LASV entry inh, MARV entry inh)
Cc1c(C(=O)NCCCc2ccncc2)cnn1-c1nccc(-c2ccccc2F)n1	none (no result: LASV entry inh, HCMV antiviral, MARV entry inh)
COc1ccc(-c2cnnn2-c2ccc(NC(=O)c3ccc(S(=O)(=O)N4CCCCC4)cc3)cc2)cc1	LASV entry inh 7.1µM
CCOc1ccc(Nc2nc(N)nc(CSC(=S)N3CCOCC3)n2)cc1	none (no result: LASV entry inh, MARV entry inh)
O=C(Nc1nnc(C2=COCCO2)o1)c1cccc([N+](=O)[O-])c1	none
Oc1ccc(Nc2ncnc3scc(-c4ccccc4)c23)cc1	FMDV antiviral inconclusive, LASV entry inh inconclusive, HCMV antiviral -64, MARV entry inh inconclusive
CC1(C)c2ccccc2C(=O)c2ccccc21	LASV entry inh inconclusive
Cc1nc(Nc2ccccc2)sc1-c1ccccc1	LASV entry inh inconclusive, MARV entry inh inconclusive
CCOC(=O)c1ccc(NS(=O)(=O)c2cc(-c3onc(C)c3C)ccc2C)cc1	none (no result: MARV entry inh)
COC(=O)[C@]12C[C@H](CC(=O)NCc3ccccc3)C(=O)N(Cc3ccccc3)C1=C[C@H](C(C)C)O[C@@H]2C1CC1	none (no result: FMDV antiviral, LASV entry inh, MARV entry inh)
COC(=O)CC=C[C@@H](C)[C@@H](C=NO[C@@H](C)c1cn([C@H](CO)Cc2ccccc2)nn1)NS(=O)(=O)c1ccc(C)cc1	none (no result: FMDV antiviral, HCMV antiviral)
O=C(Cn1nc(-c2ccccc2)c2cnc3ccc(F)cc3c21)NC1CCCC1	none (no result: MARV entry inh)
COc1ccc(/C=C/C(=O)CC(O)(c2ccccc2)C(F)(F)F)cc1 (stereo not given)	FMDV antiviral 35µM, LASV entry inh inconclusive, HCMV antiviral -100, MARV entry inh inconclusive
CC(C)(CNC(=O)c1cnn(-c2ncc3c(n2)-c2ccccc2CC3)c1C1CC1)N1CCOCC1	none (no result: LASV entry inh, HCMV antiviral, MARV entry inh)
